One assay has as its system Molm13. In words: cell viability relative to DMSO control (bortezomib = 0%); higher = less growth inhibition. The note with it: 10 nM; 72 h. The gist of the method:
(§1)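 Cell viability was assessed by CellTiter-Glo luminescence. Acute myeloid leukemia cells were seeded at 1000 cells per well in 50 µL on a 384-well library of 679 compounds at a single 10 nM dose for 72 h. Per-plate linear regression set DMSO-treated cells at 100% and positive-control-treated cells at 0%.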

In another assay the test system is Mv4-11. The assay is described as above. Particulars: 10 nM; 72 h. The gist of the method: as §1

Counter-ions that a name gives are not always drawn. ± gives the standard deviation of the averaged measurements.

Broadly, the cell viability is a read-out of living cells in per cent, often relative to untreated cells. Regarding `CCOc1cc(N2CCC(O)CC2)ccc1Nc1ncc2c(n1)N(C)c1ccccc1C(=O)N2C`, the figures for the cell viability in the assay with Molm13 and in the assay with Mv4-11 were 98.8 ± 5.5% and 98.8 ± 2%, respectively.
On the same counts, the results for `O=C(NCc1cccc(O)c1)c1cc2cc(F)ccc2[nH]1` are 113 ± 3.2% and 114 ± 1.2%.
On to `N#CC(=C(/N)Sc1ccccc1N)/C(C#N)=C(\N)Sc1ccccc1N`, for which the cell viability with Molm13 worked out at 99.3 ± 16%; in the assay on Mv4-11 it was 104 ± 7%.
As to `Cc1ccc(C(=O)N(CCCN)[C@@H](c2nc3cc(Cl)ccc3c(=O)n2Cc2ccccc2)C(C)C)cc1`, the cell viability in the assay with Molm13 worked out at 2.83 ± 14%; in the assay with Mv4-11 it was 6.27 ± 10%.
On the same counts, the results for `Nc1ncnc2c1c(-c1cccc(OCc3ccccc3)c1)cn2C1CC(CN2CCCC2)C1` (configuration not stated) are 103 ± 13% and 96.5 ± 2.5%.
Regarding `CCOc1cc2ncc(C#N)c(Nc3ccc(OCc4ccccn4)c(Cl)c3)c2cc1NC(=O)/C=C/CN(C)C` [Neratinib(HKI-272)], the cell viability came out at 106 ± 20% with Molm13 and 100 ± 3.7% in the assay with Mv4-11.
With `C=CC(=O)Nc1cc2c(Nc3ccc(F)c(Cl)c3)ncnc2cc1OCCCN1CCOCC1` [Canertinib (CI-1033)], the cell viability with Molm13 was determined as 118 ± 10%; in the assay on Mv4-11, 111.9 ± 0.6%.
As to `COc1ccc2cc1Oc1ccc(cc1)C[C@H]1c3cc(c(OC)cc3CCN1C)Oc1c(O)c(OC)cc3c1[C@H](C2)N(C)CC3` [(+)-Fangchinoline], the cell viability is 116 ± 13% with Molm13 and 114 ± 1.3% in the assay with Mv4-11.
As for `CN(C)CCN(Cc1ccc(Cl)cc1)c1ccccn1` [Chloropyramine hydrochloride], the cell viability was 105 ± 27% in the assay with Molm13 and 107 ± 12% with Mv4-11.
In the case of `COc1ccc(C=C(C#N)c2cccnc2)cc1OC`, the cell viability in the assay on Molm13 worked out at 100 ± 14%; in the assay with Mv4-11, 103 ± 0.99%.
Consider `Nc1cccc(-c2cc3c(Oc4cccc(O)c4)ncnc3[nH]2)c1`, for which the cell viability in the assay with Molm13 turned out to be 101 ± 14%; with Mv4-11 it was 112 ± 13%.
As for `CNC(=O)c1cccc(-c2ccc3c(N4CCOC[C@@H]4C)nc(N4CCOC[C@@H]4C)nc3n2)c1`, the figures for the cell viability in the assay on Molm13 and with Mv4-11 were 83.69 ± 0.63% and 98.5 ± 20%, respectively.
Turning to `Cc1c(C)c2c(c(C)c1O)CC[C@@](C)(CCC[C@H](C)CCC[C@H](C)CCCC(C)C)O2` [Vitamin E], the cell viability is 93.3 ± 1.1% in the assay on Molm13 and 107 ± 16% in the assay with Mv4-11.
For `Cc1[nH]c(/C=C2\C(=O)Nc3ccccc32)c(C)c1CCC(=O)O`, the cell viability in the assay with Molm13 came out at 107 ± 18%; in the assay on Mv4-11 it was 108 ± 14%.
As to `C[C@@H](Oc1ccc2[nH]nc(/C=C/c3cnn(CCO)c3)c2c1)c1c(Cl)cncc1Cl`, the cell viability with Molm13 came to 97.5 ± 12%; in the assay on Mv4-11, 105 ± 3.5%.
As to `O=c1sn(-c2cccc3ccccc23)c(=O)n1Cc1ccccc1` [Tideglusib], the values for the cell viability in the assay on Molm13 and in the assay on Mv4-11 were 116 ± 9.5% and 95.4 ± 20%, respectively.
On the same counts, the results for `COc1cc2c(Oc3ccc4[nH]c(C)cc4c3F)ncnc2cc1OCCCN1CCCC1` [Cediranib (AZD2171)] are 107 ± 23% and 107 ± 10%.
`N#CC(=Cc1cc(Cl)cc(Cl)c1)c1cccnc1`: the cell viability in the assay with Molm13 worked out at 116 ± 8.1%; in the assay with Mv4-11, 108 ± 7.3%.
Regarding `CN1CCN(c2nc(C3=C(c4c[nH]c5ccccc45)C(=O)NC3=O)c3ccccc3n2)CC1` [Sotrastaurin], the cell viability is 99 ± 21% with Molm13 and 109 ± 11% in the assay with Mv4-11.
For the molecule `CCOc1cc(C(=O)N2CCC(N3CCN(C)CC3)CC2)ccc1Nc1ncc2c(n1)N(C1CCCC1)c1ccccc1C(=O)N2C`, the cell viability was 111 ± 7.2% in the assay with Molm13 and 96.1 ± 19% in the assay with Mv4-11.
Take `COc1ccc(-c2cnc3c(-c4cccc5ncccc45)cnn3c2)cc1`: the cell viability with Molm13 was found to be 103 ± 12%; in the assay with Mv4-11, 103 ± 1.6%.
In the case of `COc1ccc2c(c1)c(C1=C(c3c[nH]c4ccccc34)C(=O)NC1=O)cn2CCCN(C)C`, the cell viability in the assay on Molm13 amounted to 85.4 ± 2%; in the assay with Mv4-11, 103 ± 7.6%.
The matching figures for `CN1CCN(CCOc2cc(OC3CCOCC3)c3c(Nc4c(Cl)ccc5c4OCO5)ncnc3c2)CC1` [Saracatinib (AZD0530)]: 98.2 ± 3.5% and 106 ± 6.2%.
As to `O=c1cc(-c2ccc(O)cc2)oc2cc(O)c(O)c(O)c12` [Scutellarein], the values for the cell viability in the assay with Molm13 and in the assay on Mv4-11 were 108 ± 3.9% and 100 ± 5.4%, respectively.
For the molecule `COc1cc(OC)c(/C=C/S(=O)(=O)Cc2ccc(OC)c(OP(=O)(O)O)c2)c(OC)c1` [Briciclib], the cell viability amounted to 114 ± 25% in the assay with Molm13 and 106 ± 11% with Mv4-11.
On the same counts, the results for `O=C1NC(=O)/C(=C/c2ccc3c(c2)OCO3)S1` are 96 ± 3% and 112 ± 8%.
Regarding `O=Nc1c(-c2c(O)[nH]c3ccccc23)[nH]c2ccccc12` [Indirubin-3'-monoxime], the cell viability in the assay on Molm13 was 88 ± 13%; with Mv4-11 it was 80.7 ± 4.5%.
On the same counts, the results for `Cc1nc(Nc2ncc(C(=O)Nc3c(C)cccc3Cl)s2)cc(N2CCN(CCO)CC2)n1` [Dasatinib] are 111 ± 29% and 114 ± 2.2%.
As for `Nc1nccc(Oc2ccc3c(C(=O)Nc4cccc(C(F)(F)F)c4)cccc3c2)n1`, the cell viability with Molm13 is 94.7 ± 6.4%; in the assay with Mv4-11, 117 ± 8.5%.
Regarding `Oc1cccc(Nc2ncc(F)c(Nc3cccc(O)c3)n2)c1`, the cell viability with Molm13 was 83 ± 15%; in the assay on Mv4-11 it was 96.5 ± 16%.
With `Cc1ccc(C(=O)Nc2ccc(CN3CCN(C)CC3)c(C(F)(F)F)c2)cc1C#Cc1cnc2[nH]ncc2c1` [GZD824 Dimesylate], the values for the cell viability with Molm13 and in the assay with Mv4-11 were 4.07 ± 5.9% and -9.27 ± 10%, respectively.
On to `CNC(=O)c1cc(Oc2ccc(NC(=O)Nc3cc(C(C)(C)C)nn3-c3ccc4ncccc4c3)c(F)c2)ccn1` [DCC-2036 (Rebastinib)], for which the cell viability in the assay with Molm13 was 95.7 ± 1.2%; in the assay with Mv4-11 it was 107 ± 7.3%.
Regarding `C=C(C)[C@@H]1CC[C@]2(C)CC[C@]3(C)[C@H](CC[C@@H]4[C@@]5(C)CC[C@H](O)C(C)(C)[C@@H]5CC[C@]43C)[C@@H]12` [Lupeol], the cell viability worked out at 101 ± 9.8% in the assay with Molm13 and 94.9 ± 1.2% in the assay with Mv4-11.
With `O=S(=O)(c1cccc2cnccc12)N1CCCNCC1` [HA-1077 (hydrochloride)], the values for the cell viability in the assay with Molm13 and in the assay on Mv4-11 were 105 ± 14% and 112 ± 3.5%, respectively.
Consider `Cn1cnc2nc(NCCO)nc(NCc3ccccc3)c21` [Iso-Olomoucine], for which the cell viability in the assay on Molm13 was 119 ± 15%; in the assay with Mv4-11 it was 113 ± 9.7%.
With `O=C(Nc1ccc2[nH]nc(-c3ccncc3)c2c1)[C@@H]1CCN(CC(=O)N2CCN(c3ccc(-c4ncccn4)cc3)CC2)C1`, the cell viability in the assay with Molm13 came out at 92 ± 12%; in the assay on Mv4-11, 95.8 ± 19%.

Source of the values: the supplement of paper PMC8699584.
